Test results from PubChem BioAssay.
The source made the active and inactive calls.

Experiments:
[1] = compound effects on lung adenocarcinoma cell viability – A549, calcein-AM fluorescence, 48 h, basal, profiling panel (AID 1162); details: higher = more signal
[2] = compound effects on differentiated 3T3-L1 adipocyte viability – cell-based, 3T3-L1 adipocytes, calcein-AM fluorescence, 48 h, basal, profiling panel (AID 1163); details: 3T3-L1 adipocytes viability, higher = more signal
[3] = compound effects on hepatocellular carcinoma cell viability – HepG2, calcein-AM fluorescence, 48 h, basal, profiling panel (AID 1164); details: higher = more signal
[4] = compound effects on multiple myeloma cell viability – MM1S, calcein-AM fluorescence, 48 h, basal, profiling panel (AID 1165); details: higher = more signal;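 note: viability of MM1S multiple myeloma cells under basal unstimulated conditions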
[5] = calcein-AM signal in unstimulated myeloma cells – cell-based, calcein-AM fluorescence, 48 h, PK04 Diversity Set, profiling panel (AID 1166); details: RPMI8226 myeloma viability, higher = more signal;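 note: cells grown under basal conditions without added stimulus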
[6] = JC-1 mitochondrial signal, unstimulated HepG2 cells – cell-based, JC-1 fluorescence, 24 h, 100 nL compound, profiling panel (AID 1167); details: HepG2 mitochondrial potential, higher = more signal
[7] = JC-1 mitochondrial signal, unstimulated adipocytes – cell-based, JC-1 fluorescence, 3T3-L1 adipocytes, 24 h, 100 nL compound, profiling panel (AID 1168); details: JC-1 mitochondrial fluorescence, higher = more signal, called active from +8 up or from −8 down
[8] = JC-1 mitochondrial signal, unstimulated myeloma cells – cell-based, JC-1 fluorescence, RPMI8226, 24 h, 100 nL compound, profiling panel (AID 1169); details: JC-1 mitochondrial potential fluorescence, higher = more signal
[9] = JC-1 mitochondrial signal, unstimulated MM1S myeloma – cell-based, JC-1 fluorescence, 24 h, 100 nL compound, profiling panel (AID 1170); details: MM1S mitochondrial potential, higher = more signal
[10] = resazurin metabolic signal in A549 cells – cell-based, resazurin fluorescence, 24 h, PK04 Diversity Set, profiling panel (AID 1171); details: A549 viability, higher = more signal, called active from +8 up or from −8 down
Note: test concentration not given here.

| SMILES | z-score [1] | z-score [2] | z-score [3] | z-score [4] | z-score [5] | z-score [6] | z-score [7] | z-score [8] | z-score [9] | z-score [10] |
| --- | --- | --- | --- | --- | --- | --- | --- | --- | --- | --- |
| COc1ccc(NN2C(C(O)c3ccc(F)cc3)C=CC3C(=O)N(C4CCCCC4)C(=O)C32)cc1 (stereo not given) | -0.705 | -0.17 | -0.0716 | -1.05 | -1.08 | -0.496 | -1.23 (inactive) | -0.169 | -0.191 | 0.227 (inactive) |
| C=CCOC(=O)[C@H]1[C@@H]2C(=O)O[C@@H](c3ccccc3)[C@@H](c3ccccc3)N2[C@@H](c2ccc(OCCOC(=O)[C@H]3C[C@H]4C(=O)NCC(=O)N4[C@H]3c3cccc(OCCO)c3)cc2)[C@]12C(=O)Nc1ccc(I)cc12 | 0.0164 | 0.656 | 0.902 | -0.223 | 0.491 | -0.777 | -0.00167 (inactive) | -0.554 | -1.28 | 0.592 (inactive) |
| C[N+](C)(C)CCCC[C@@H]1NC(=O)[C@H]2C[C@@H](C(=O)O)[C@@H](c3ccc(O)cc3)N2C1=O | 0.434 | 0.291 | 0.0336 | -3.12 | 0.442 | 1.93 | -0.301 (inactive) | -0.2 | -1.26 | 0.554 (inactive) |
| O=C1c2ccccc2[C@@]2(Cc3ccccc3N(CC(F)(F)F)C2=O)[C@H](c2ccc(CO)cc2)N1Cc1ccccc1 | -0.293 | 1.21 | -1.13 | 0.191 | -2.24 | -0.631 | -2.33 (inactive) | 0.928 | -1.09 | -0.279 (inactive) |
| C=CCNC(=O)[C@H]1[C@@H]2C(=O)O[C@@H](c3ccccc3)[C@@H](c3ccccc3)N2[C@@H](c2ccc(OCCO)cc2)[C@]12C(=O)Nc1ccc(C#Cc3ccc(OC)cc3)cc12 | -1.09 | 2.01 | -0.845 | -0.291 | -2.14 | -1.38 | 3.11 (inactive) | -1.22 | -0.867 | -1.04 (inactive) |
| CCCCC(=C=CC[C@@H](O)c1ccccc1OCCO)C[C@@H](O)c1ccccn1 | -0.158 | -0.48 | 0.242 | -0.35 | -0.84 | -0.16 | 0.341 (inactive) | 0.495 | -0.179 | 0.756 (inactive) |
| C=CCOC(=O)[C@@H]1[C@H]2C(=O)O[C@H](c3ccccc3)[C@H](c3ccccc3)N2[C@H](c2ccc(OCCOC(=O)[C@@H]3C[C@@H]4C(=O)N[C@@H](CC(C)C)C(=O)N4[C@@H]3c3ccc(O)cc3)cc2)[C@@]12C(=O)Nc1ccc(I)cc12 | -0.226 | 0.175 | -0.0024 | 0.26 | 1.31 | -1.61 | 0.872 (inactive) | -0.575 | -0.925 | 0.595 (inactive) |
| C[C@]1(C(=O)NC2CC2)c2ccccc2C(=O)N(Cc2cc(F)cc(C(F)(F)F)c2)[C@H]1c1ccc(CO)cc1 | -0.685 | 0.274 | 0.0046 | 0.0749 | -0.237 | 1.2 | 0.0232 (inactive) | 0.107 | -0.328 | 1.79 (inactive) |
| CN(C)C(=O)[C@]1(CCS(=O)(=O)c2ccccc2)N=C(c2ccc(OCCCO)cc2)O[C@@H]1c1ccccc1CN=[N+]=[N-] | -0.306 | -0.0349 | 0.589 | -1.29 | 0.382 | -0.12 | -0.197 (inactive) | 0.0522 | -0.776 | 1.09 (inactive) |
| COC(=O)[C@@]1(Cc2ccccc2)[C@H]2c3cc(C(=O)N(C)C)n(Cc4nc5ccccc5[nH]4)c3C[C@H]2CN1C(=O)c1ccccc1 | 0.173 | -0.232 | 0.858 | -0.013 | -0.191 | -0.3 | 0.385 (inactive) | -0.303 | -0.701 | 0.0716 (inactive) |
| CC1CC/C=C\[C@H]2OC34C=CCN(CCN5CCOCC5)C(=O)[C@H]3N(C(CO)C(C)C)C(=O)[C@@H]4C2C(=O)O1 (stereo not given in full) | 0.0685 | -1.26 | 0.545 | -0.515 | 0.0582 | -0.989 | -0.161 (inactive) | 0.19 | -0.308 | -0.37 (inactive) |
| COCCOC(=O)N1C(=O)[C@@]2(c3cc(C#CC4=CCCCC4)ccc31)[C@H](c1ccc(O)cc1)N1[C@H](c3ccccc3)[C@H](c3ccccc3)OC(=O)[C@H]1[C@@H]2C(=O)N1CCc2cc(OC)c(OC)cc2C1 | -0.565 | -0.154 | -0.493 | 0.0055 | -1.33 | 0.0573 | 1.8 (inactive) | -1.11 | -0.432 | 0.0836 (inactive) |
| C=C(C(=O)CC[C@@H](OC(=O)c1cccnc1)c1cccc(OCCO)c1)C(C)C | 0.281 | 0.568 | 1.19 | -1.27 | -0.855 | -0.0539 | -0.227 (inactive) | -0.706 | -0.928 | 0.508 (inactive) |
| [N-]=[N+]=Nc1ccccc1C[C@]1(C(=O)N2CCCCC2)N=C(c2ccc(OCCCO)cc2)O[C@H]1c1ccccc1 | -0.786 | 0.0946 | 0.014 | -3.29 | -4.3 | 0.839 | 0.231 (inactive) | -1.2 | -2.15 | -0.676 (inactive) |
| CC1C2C(CCCO)=CC(C3C(=O)N(C(N)=O)C(=O)C23)N1Cc1cccc(OC(F)(F)F)c1 (stereo not given) | -0.846 | -0.528 | 0.192 | -0.486 | 0.244 | -0.632 | -0.795 (inactive) | 0.787 | -0.547 | -0.13 (inactive) |
| C=CC[C@H](O)c1ccc(O)c2ccccc12 | 0.902 | -0.0385 | -0.817 | -2.84 | -3.71 | -2.13 | 0.241 (inactive) | -0.752 | -1.71 | -0.409 (inactive) |
